Screening data (PubChem BioAssay)
This is a sample that favours compounds with a hit; in the whole collection about 1.9% have one here.
Measles CPE: protection of cells from measles virus; Measles virus-infected cells, CPE protection, absorbance; protection (pct of control), % at 4 µM; 140,000 tested, 1.5% active; in the data active = protection mostly above about 24%, no sharp cut-off; inactive = mostly below about 26%
sEH inh: inhibitors of human soluble epoxide hydrolase; 91,000 tested, 0.34% active; inhibition, % at 2 µM; recombinant human sEH enzymatic activity assay; in the data active = inhibition above about 80%
Target sequence (P34913 whole entry, looked up): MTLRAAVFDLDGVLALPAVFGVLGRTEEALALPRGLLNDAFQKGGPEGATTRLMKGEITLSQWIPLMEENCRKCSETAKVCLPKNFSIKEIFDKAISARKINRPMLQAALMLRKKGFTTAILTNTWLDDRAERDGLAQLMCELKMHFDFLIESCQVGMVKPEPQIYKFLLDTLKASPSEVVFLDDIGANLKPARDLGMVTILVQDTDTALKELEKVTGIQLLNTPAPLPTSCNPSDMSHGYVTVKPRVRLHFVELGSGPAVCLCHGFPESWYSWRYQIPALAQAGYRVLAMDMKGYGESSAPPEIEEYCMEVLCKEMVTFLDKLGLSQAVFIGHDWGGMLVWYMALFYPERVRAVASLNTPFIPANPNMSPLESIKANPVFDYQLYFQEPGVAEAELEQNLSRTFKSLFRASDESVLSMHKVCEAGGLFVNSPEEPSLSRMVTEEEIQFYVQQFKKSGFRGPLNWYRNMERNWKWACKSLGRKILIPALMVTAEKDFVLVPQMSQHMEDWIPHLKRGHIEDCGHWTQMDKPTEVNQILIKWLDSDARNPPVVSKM
sEH activator: soluble epoxide hydrolase (human) activation; P34913; purified human sEH enzymatic activity, activator screen; activation, % at 2 µM; 91,000 tested, 0.04% active; AID 717; in the data active = activation above about 37%
Candida biofilm: kills Candida albicans biofilms | C. albicans biofilm + clotrimazole, Alamar Blue | inhibition, % at 6 µM | 85,000 tested, 0.14% active | AID 834;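 active = inhibition above 20%; inactive = inhibition below 20%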;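 also: preformed 24 hr biofilms exposed to compound for 48 hr; 0% = biofilm without compound and 100% = blank killed by clotrimazole plus chlorhexidine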
cytoskel mod: modifiers of cytoskeleton assembly | inhibition, % at 2 µM | 91,000 tested, 0.18% active | HUVEC TNFa F-actin phalloidin imaging, high content;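 active = inhibition above the batch mean plus 3 SD and confirmed as a hit by visual image inspection, cut at about 30% in these data, passing the limit was not always enough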
The depositor's hits bear a star; x = no result given; + = active, no number.

SMILES	Measles CPE	sEH inh	sEH activator	Candida biofilm	cytoskel mod
CC(NS(C)(=O)=O)C(c1cccs1)N1CCN(C)CC1 (stereo unspecified)	16.6	x	x	7.7	1.6
Cc1nccn1-c1cc(C(C)C)c(C#N)c2nc3ccccc3n12	x	x	x	1.1	x
CCOC(=O)c1c(C)[nH]c(C)c1C(=O)COC(=O)c1ccc(S(=O)(=O)N(CC)CC)cc1	51.1*	-1.4	-0.1	6.5	9.2
Cc1nn(-c2ccccn2)c(C)c1Oc1ccccc1O	0.4	-3.2	6.3	1.3	6.2
Cn1c(=O)c2c(nc(NCc3ccccc3)n2CCCc2ccccc2)n(C)c1=O	1.2	-0.6	6.0	0.8	-3.9
C=CCNC(=O)C1CC(=O)N(c2ccc(OCC(=O)Nc3cccc(OC)c3)cc2)C1 (stereo unspecified)	5.4	-1.8	1.1	8.6	51.5*
CCOCCCNC(=S)NNC(=O)CCn1nc(C)c(Br)c1C	39.4*	-2.3	4.2	x	-16.4
COc1ccccc1NC(=O)COc1ccccc1	1.6	5.8	-9.0	-1.8	-5.7
O=C(NCc1ccc2c(c1)OCO2)C1CCC(CNS(=O)(=O)c2cccc3nsnc23)CC1 (stereo unspecified)	8.3	94.3*	-94.3	-0.2	-6.1
O=C(Nc1nccs1)C1CCN(S(=O)(=O)c2cccnc2)CC1	8.2	4.0	0.1	21.1*	-15.4
Cn1c(=O)c2c(nc(CN3CCc4ccccc4C3)n2CC(=O)c2ccccc2)n(C)c1=O	x	7.7	-5.2	1.9	-2.0
Cc1cc2c(c(=O)o1)C(CC(C)C)C(C#N)=C(N)O2 (stereo unspecified)	11.2	-14.9	14.8	9.2	4.8
Cc1ccc(CNC(=O)C2CCCN(c3nc4ccccc4o3)C2)cc1 (stereo unspecified)	22.9	x	x	-0.4	x
COc1ccc2[nH]c(=O)c(CN(C(=O)C3CCCO3)c3ccc(C)cc3)cc2c1 (stereo unspecified)	22.8	-16.5	15.3	-0.8	69.0
Cc1ccc(NC(=O)CN(c2ccc(Cl)cc2)S(=O)(=O)c2cc([N+](=O)[O-])ccc2Cl)cc1	5.5	x	x	x	x
CCCCn1nc2cc(C(=O)NCc3ccc(C(F)(F)F)cc3C(F)(F)F)ccc2c1OCC	+	16.8	-14.2	x	-3.0
CCOC(=O)Cn1nnnc1C(CC)N(Cc1cc2c(C)cc(C)cc2[nH]c1=O)C1CCCC1 (stereo unspecified)	x	x	x	8.4	x
Cn1c(SCc2cc(=O)[nH]c3ccccc23)nnc1-c1ccc(Br)cc1	28.2	-8.5	9.3	1.9	3.7
CC(Cc1cccs1)NC(=O)Nc1cccc(Cl)c1 (stereo unspecified)	6.9	84.2*	-84.7	11.4	x
CCCCn1c(N)c(N(CCC(C)C)C(=O)COC(=O)c2ccco2)c(=O)[nH]c1=O	31.1*	x	x	8.4	x
Cc1ccc(NC(=S)N(CCN2CCCCC2)Cc2ccco2)cc1	28.8	x	x	x	x
COc1cccc(C(=O)Nc2cnc(NC(=O)c3ccco3)cc2C)c1	9.0	2.1	-0.8	-7.3	-7.8
COC(=O)CNC(=O)CCCCC(=O)NCC(=O)OC	22.1	4.1	-6.2	x	34.4
COc1ccc(N2C(=O)C3CCCN3C2c2ccccc2)cc1 (stereo unspecified)	17.1	22.0	-21.5	3.3	-1.1
Fc1ccc(CN2CCN(c3ncccn3)CC2)cc1	36.0*	-13.4	13.6	4.3	-2.7
SMILES	Measles CPE	sEH inh	sEH activator	Candida biofilm	cytoskel mod
O=C1N=C(N2CCN(c3ccccc3)CC2)S/C1=C\c1cn[nH]c1-c1ccccc1	29.1*	x	x	x	x
Cc1cccc2c1CC(C)(C)N/C2=C\C(N)=O	5.0	x	x	x	x
O=C(NC(=S)N(CCCCO)C1CCCCC1)c1sc2ccccc2c1Cl	4.8	-3.0	5.8	x	14.7
O=c1c(N2CCCCC2)coc2ccccc12	4.6	9.7	-11.3	5.6	-11.8
O=C(O)C1CCCCC1C(=O)Nc1cc(Cl)ccc1Cl (stereo unspecified)	2.7	2.8	-3.1	-0.1	36.8*
CCCCC1C(=O)N(c2ccccc2)N(c2ccccc2)C1=O	59.8*	x	x	0.6	x
Cc1cc(C)cc(CC(Cc2nc3ccccc3[nH]2)c2nc3ccccc3[nH]2)c1 (stereo unspecified)	36.5*	-4.8	8.3	x	-4.4
CC(C)=CC(=O)OCC(=O)Nc1ccccc1Cl	81.5*	x	x	x	x
CC(C)Cn1cnc2c(c1=O)c1nc3ccccc3nc1n2Cc1ccc2c(c1)OCO2	57.6*	x	x	2.4	x
Cc1ccc(-c2nc3cc(N)ccc3o2)cc1	6.9	5.0	-5.7	4.1	29.7
Cc1ccc(C)c(NS(=O)(=O)c2ccc(OCC(=O)NCc3ccco3)cc2)c1	12.9	1.2	1.0	4.9	-9.4
COc1ccc(C(=O)Nc2cccc(/C(C)=N/NC(=O)c3ccc([N+](=O)[O-])cc3)c2)cc1OC	12.7	5.4	-5.4	x	6.5
CC1CCCCN1c1nnc(NC(=O)c2cc(-c3ccc(Br)cc3)on2)s1 (stereo unspecified)	2.3	0.7	1.0	4.3	-13.5
Cc1cccc(C(C)Nc2ccc([N+](=O)[O-])cn2)c1 (stereo unspecified)	42.5*	-7.7	6.4	x	-4.8
CS(=O)(=O)N1CCc2cc(-c3csc(NC(=O)Cc4ccccc4)n3)ccc21	117.7*	9.9	-4.7	0.0	-7.6
CCN1CCN(c2cc(C)c3cc(NC(=O)c4cccnc4Cl)ccc3n2)CC1	3.6	7.5	-5.6	1.1	7.1
Cn1ncc2c(Nc3ccccc3Br)ncnc21	x	x	x	2.9	x
Cn1c(=O)[nH]c(NC2CCCCC2)c(N=O)c1=O	40.8*	x	x	x	x
Cc1ccc(-c2cc(C(=O)NCc3ccccn3)no2)cc1	17.9	15.9	-12.7	8.0	77.3*
Cc1ccc(S(=O)(=O)Nc2c3ccccc3nc(=O)n2-c2ccccc2)cc1	35.0*	4.2	-4.7	2.3	-11.9
CCOc1ccccc1N(C(=O)Cn1nnnc1-c1ccc(C)o1)C(CC)C(=O)NC(C)(C)C (stereo unspecified)	39.4*	-7.1	6.6	4.6	-8.8
COc1ccc(-c2nnn(CC(=O)c3ccc4c(c3)OCCO4)n2)cc1OC	27.0*	-1.3	5.2	2.9	-0.4
CC(=O)c1cccc(NC(=S)NCCCCc2ccccc2)c1	10.2	x	x	x	x
O=S(=O)(Nc1nc2ccccc2nc1NCc1ccco1)c1cccs1	7.9	-4.5	3.3	5.5	11.5
CCn1c(CNc2ccc(Cl)cc2)nnc1SCc1ccccc1	45.5*	2.8	-4.5	x	-5.7
SMILES	Measles CPE	sEH inh	sEH activator	Candida biofilm	cytoskel mod
CCOC(=O)C1=C(N)N2C(=O)CSC2=C(C(=O)OC)C1	1.3	x	x	0.4	-39.8
Clc1ccc(-c2nnc3sc(Cc4cccs4)nn23)c(Cl)c1	67.6*	x	x	3.1	14.1
CCOc1ccc(CN2CCC(C(=O)N3CCN(c4ccccc4F)CC3)CC2)cc1OC	18.6	x	x	x	x
Cc1ccc(SCC(=O)Nc2ccccc2C(=O)N2CCOCC2)cc1	4.7	x	x	x	x
O=C(CN1CC(c2ccccc2)CC1=O)N/N=C/c1cc(Br)ccc1O (stereo unspecified)	5.2	x	x	x	x
CS(=O)(=O)N(CC(=O)NC1CC1)C1CCCCC1	4.6	x	x	x	x
COc1ccccc1NC(=O)CC(NC1CCCCC1)C(=O)O (stereo unspecified)	11.7	x	x	x	x
Cc1ccc(-c2nc3cc(C)ccc3o2)cc1	56.3*	16.1	-16.5	2.0	5.0
CC1Cc2cc(-c3csc(NC(=O)Cc4cccs4)n3)ccc2N1S(C)(=O)=O (stereo unspecified)	101.6*	7.8	-7.1	0.9	2.2
Cc1nn(-c2nc3ccccc3s2)c(C)c1Oc1ccccc1O	43.8*	x	x	-1.3	x
O=C(N/N=C/c1c[nH]c2ccc(Br)cc12)c1ccncc1	28.8*	x	x	x	x
